Experimental findings from article PMC11006913 are described below.

Chain of HOXD13 (Homo sapiens, UniProt P35453 263-343) (P35453 263-343): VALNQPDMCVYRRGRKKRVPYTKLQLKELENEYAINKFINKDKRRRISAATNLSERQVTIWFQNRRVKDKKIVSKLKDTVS
Chain of HOXA4 (Homo sapiens, UniProt Q00056 201-287, R217L) (Q00056 201-287 R217L): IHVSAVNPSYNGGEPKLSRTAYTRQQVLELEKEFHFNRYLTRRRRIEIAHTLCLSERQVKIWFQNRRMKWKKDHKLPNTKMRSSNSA

One test has as its target HOXA4 (Homo sapiens, UniProt Q00056 201-287, R217L). The test can be described thus: PBM; 200 nM protein, PBS. To be noted: dsDNA, one strand shown.
Consider CCTCGTCC, for which the binding signal was 9.95 upbm affinity estimate (log intensity, higher = more binding, comparable within an allelic series).
On the same count and under the same terms, under CATTAATC stands 11.9 upbm affinity estimate (log intensity, higher = more binding, comparable within an allelic series).

The target of the next test is MSX2 (Homo sapiens, UniProt P35548 130-214, R199I). Put plainly: PBM; 200 nM protein, PBS. To be noted: dsDNA, one strand shown.
Chain of MSX2 (Homo sapiens, UniProt P35548 130-214, R199I) (P35548 130-214 R199I): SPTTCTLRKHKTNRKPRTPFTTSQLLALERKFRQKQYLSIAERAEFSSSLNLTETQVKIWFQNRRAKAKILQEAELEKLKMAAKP
On to GCTGCTCC, for which the binding signal was 9.39 upbm affinity estimate (log intensity, higher = more binding, comparable within an allelic series).
As to AGGGCGGG, the binding signal was 9.58 upbm affinity estimate (log intensity, higher = more binding, comparable within an allelic series).
On the same count and under the same terms, to GGCCCGGA belongs 9.48 upbm affinity estimate (log intensity, higher = more binding, comparable within an allelic series); to CCCGGTCG, 9.45 upbm affinity estimate (log intensity, higher = more binding, comparable within an allelic series).

In the next test the target is ALX3 (Homo sapiens, UniProt O95076 139-225, N203Q). The test can be described thus: PBM; 200 nM protein, PBS. To be noted: dsDNA, one strand shown.
Chain of ALX3 (Homo sapiens, UniProt O95076 139-225, N203Q) (O95076 139-225 N203Q): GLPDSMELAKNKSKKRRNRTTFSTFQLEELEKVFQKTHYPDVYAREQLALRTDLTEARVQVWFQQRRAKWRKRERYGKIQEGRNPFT
On to CGAGGGCG, for which the binding signal was 7.74 upbm affinity estimate (log intensity, higher = more binding, comparable within an allelic series).
The same measure, in the same setting: under ACCCCCCG stands 7.72 upbm affinity estimate (log intensity, higher = more binding, comparable within an allelic series); under GGCCCGGA, 7.72 upbm affinity estimate (log intensity, higher = more binding, comparable within an allelic series).
On the same count and under the same terms, under CCCCCCGA stands 7.7 upbm affinity estimate (log intensity, higher = more binding, comparable within an allelic series); under ATCCCCCC, 7.65 upbm affinity estimate (log intensity, higher = more binding, comparable within an allelic series).
On the same count and under the same terms, under CCCAGACC stands 7.81 upbm affinity estimate (log intensity, higher = more binding, comparable within an allelic series); under CCCCCGGC, 7.57 upbm affinity estimate (log intensity, higher = more binding, comparable within an allelic series); under CCGGCTCC, 7.7 upbm affinity estimate (log intensity, higher = more binding, comparable within an allelic series).
Consider AACTAATA, for which the binding signal was 8.57 upbm affinity estimate (log intensity, higher = more binding, comparable within an allelic series).

In the next test the target is HOXD13 (Homo sapiens, UniProt P35453 263-343, T313R). The test can be described thus: PBM; 200 nM protein, PBS. To be noted: dsDNA, one strand shown.
Chain of HOXD13 (Homo sapiens, UniProt P35453 263-343, T313R) (P35453 263-343 T313R): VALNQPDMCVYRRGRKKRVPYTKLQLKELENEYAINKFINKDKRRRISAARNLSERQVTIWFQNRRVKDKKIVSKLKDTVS
Take AGGCTGGG: the binding signal is 9.56 upbm affinity estimate (log intensity, higher = more binding, comparable within an allelic series).
Regarding AGAAGGGG, the binding signal was 9.5 upbm affinity estimate (log intensity, higher = more binding, comparable within an allelic series).
Same read-out and setting: under CCCCAAGG stands 9.45 upbm affinity estimate (log intensity, higher = more binding, comparable within an allelic series); under CAATAAAG, 10.8 upbm affinity estimate (log intensity, higher = more binding, comparable within an allelic series).

The next test has as its target T1, NKX2-6 (Homo sapiens, UniProt A6NCS4 118-204).
T1 sequence: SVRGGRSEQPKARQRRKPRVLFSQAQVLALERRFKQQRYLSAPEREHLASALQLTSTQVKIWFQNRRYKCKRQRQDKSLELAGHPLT
Put plainly: PBM; 200 nM protein, PBS. To be noted: dsDNA, one strand shown.
Turning to ACCCCCCG, the binding signal is 9.16 upbm affinity estimate (log intensity, higher = more binding, comparable within an allelic series).
Consider CCCGTGTC, for which the binding signal is 9.5 upbm affinity estimate (log intensity, higher = more binding, comparable within an allelic series).
With CCCGGTCG, the binding signal was 9.06 upbm affinity estimate (log intensity, higher = more binding, comparable within an allelic series).

The target of a further test is HOXA2 (Homo sapiens, UniProt O43364 129-215, R185K). The test can be described thus: PBM; 200 nM protein, PBS. To be noted: dsDNA, one strand shown.
Chain of HOXA2 (O43364 129-215 R185K): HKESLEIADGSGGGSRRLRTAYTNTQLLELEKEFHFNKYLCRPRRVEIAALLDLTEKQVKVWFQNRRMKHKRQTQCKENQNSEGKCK
ATAATGAG: the binding signal was 13.2 upbm affinity estimate (log intensity, higher = more binding, comparable within an allelic series).
Regarding TAATGAGA, the binding signal is 13.3 upbm affinity estimate (log intensity, higher = more binding, comparable within an allelic series).
The same measure, in the same setting: under CACTGGCC stands 10.5 upbm affinity estimate (log intensity, higher = more binding, comparable within an allelic series); under AGGGCTCC, 10.4 upbm affinity estimate (log intensity, higher = more binding, comparable within an allelic series).
The same measure, in the same setting: under ATCCCCCC stands 10.1 upbm affinity estimate (log intensity, higher = more binding, comparable within an allelic series); under CATTAATC, 13.2 upbm affinity estimate (log intensity, higher = more binding, comparable within an allelic series).

Another test has as its target HOXD13 (Homo sapiens, UniProt P35453 263-343). The test can be described thus: PBM; 200 nM protein, PBS. To be noted: dsDNA, one strand shown.
AGGCTGGG: the binding signal was 9.59 upbm affinity estimate (log intensity, higher = more binding, comparable within an allelic series).
As to AGAAGGGG, the binding signal was 9.51 upbm affinity estimate (log intensity, higher = more binding, comparable within an allelic series).
The same measure, in the same setting: to CCCCAAGG belongs 9.55 upbm affinity estimate (log intensity, higher = more binding, comparable within an allelic series); to CAATAAAG, 11.9 upbm affinity estimate (log intensity, higher = more binding, comparable within an allelic series).

The target in another test is HOXA4 (Homo sapiens, UniProt Q00056 201-287). Put plainly: PBM; 200 nM protein, PBS. The note with it: dsDNA, one strand shown.
Chain of HOXA4 (Homo sapiens, UniProt Q00056 201-287) (Q00056 201-287): as the sequence (Q00056 201-287 R217L) above, with L17R counted along it
As for GCTGCTCC, the binding signal was 9.73 upbm affinity estimate (log intensity, higher = more binding, comparable within an allelic series).
As for GACTCCGC, the binding signal is 9.59 upbm affinity estimate (log intensity, higher = more binding, comparable within an allelic series).
For the sequence AGGCTGGG, the binding signal was 9.82 upbm affinity estimate (log intensity, higher = more binding, comparable within an allelic series).
Still for that read-out and setting: under CATCCCCC stands 9.66 upbm affinity estimate (log intensity, higher = more binding, comparable within an allelic series).
Consider CCCCCTAG, for which the binding signal is 9.77 upbm affinity estimate (log intensity, higher = more binding, comparable within an allelic series).
On the same count and under the same terms, to ATAATGAG belongs 13.6 upbm affinity estimate (log intensity, higher = more binding, comparable within an allelic series); to CGAGGGCG, 9.8 upbm affinity estimate (log intensity, higher = more binding, comparable within an allelic series).
Same read-out and setting: under AGGGCGGG stands 10 upbm affinity estimate (log intensity, higher = more binding, comparable within an allelic series); under ATCATAAG, 11.8 upbm affinity estimate (log intensity, higher = more binding, comparable within an allelic series).
On to TAATGAGA, for which the binding signal is 13.6 upbm affinity estimate (log intensity, higher = more binding, comparable within an allelic series).
Same read-out and setting: to AGAAGGGG belongs 9.57 upbm affinity estimate (log intensity, higher = more binding, comparable within an allelic series); to CACTGGCC, 9.86 upbm affinity estimate (log intensity, higher = more binding, comparable within an allelic series); to GAAGGGGA, 9.82 upbm affinity estimate (log intensity, higher = more binding, comparable within an allelic series).
Still for that read-out and setting: to ACCCCCCG belongs 9.93 upbm affinity estimate (log intensity, higher = more binding, comparable within an allelic series).
With CCCGTGTC, the binding signal is 9.62 upbm affinity estimate (log intensity, higher = more binding, comparable within an allelic series).
Still for that read-out and setting: under CATTAACG stands 13.6 upbm affinity estimate (log intensity, higher = more binding, comparable within an allelic series); under GCCCCCAC, 9.63 upbm affinity estimate (log intensity, higher = more binding, comparable within an allelic series); under AGGGCTCC, 9.81 upbm affinity estimate (log intensity, higher = more binding, comparable within an allelic series).
As for CCTGGGCG, the binding signal was 9.75 upbm affinity estimate (log intensity, higher = more binding, comparable within an allelic series).
The same measure, in the same setting: under AGCTCCCC stands 9.78 upbm affinity estimate (log intensity, higher = more binding, comparable within an allelic series); under CCCCAAGG, 9.65 upbm affinity estimate (log intensity, higher = more binding, comparable within an allelic series); under CAATAAAG, 11.7 upbm affinity estimate (log intensity, higher = more binding, comparable within an allelic series).
Same read-out and setting: under GCGGTCAC stands 9.75 upbm affinity estimate (log intensity, higher = more binding, comparable within an allelic series).
Same read-out and setting: under GGCCCGGA stands 9.79 upbm affinity estimate (log intensity, higher = more binding, comparable within an allelic series); under AGGAGTCC, 9.77 upbm affinity estimate (log intensity, higher = more binding, comparable within an allelic series).
For the sequence CCCCCCGA, the binding signal is 9.77 upbm affinity estimate (log intensity, higher = more binding, comparable within an allelic series).
With ATCCCCCC, the binding signal was 9.5 upbm affinity estimate (log intensity, higher = more binding, comparable within an allelic series).
For AGTCCCCG, the binding signal was 9.89 upbm affinity estimate (log intensity, higher = more binding, comparable within an allelic series).
The same measure, in the same setting: to CCCAGACC belongs 9.51 upbm affinity estimate (log intensity, higher = more binding, comparable within an allelic series); to AGGGACGG, 9.78 upbm affinity estimate (log intensity, higher = more binding, comparable within an allelic series); to CCCCCGGC, 9.88 upbm affinity estimate (log intensity, higher = more binding, comparable within an allelic series).
Still for that read-out and setting: under CCGGCACG stands 9.85 upbm affinity estimate (log intensity, higher = more binding, comparable within an allelic series).
Take GACTCACC: the binding signal was 9.79 upbm affinity estimate (log intensity, higher = more binding, comparable within an allelic series).
With CCCGGTCG, the binding signal was 9.88 upbm affinity estimate (log intensity, higher = more binding, comparable within an allelic series).
Same read-out and setting: under CCCATGGC stands 9.77 upbm affinity estimate (log intensity, higher = more binding, comparable within an allelic series); under CCGGCTCC, 9.48 upbm affinity estimate (log intensity, higher = more binding, comparable within an allelic series); under GGGGCACC, 9.9 upbm affinity estimate (log intensity, higher = more binding, comparable within an allelic series).
In the case of AACTAATA, the binding signal is 12.5 upbm affinity estimate (log intensity, higher = more binding, comparable within an allelic series).
Still for that read-out and setting: to CCTCGTCC belongs 9.86 upbm affinity estimate (log intensity, higher = more binding, comparable within an allelic series).
Regarding CATTAATC, the binding signal is 13.6 upbm affinity estimate (log intensity, higher = more binding, comparable within an allelic series).

For the next test, the target named is MSX2 (Homo sapiens, UniProt P35548 130-214). The test can be described thus: PBM; 200 nM protein, PBS. To be noted: dsDNA, one strand shown.
Chain of MSX2 (Homo sapiens, UniProt P35548 130-214) (P35548 130-214): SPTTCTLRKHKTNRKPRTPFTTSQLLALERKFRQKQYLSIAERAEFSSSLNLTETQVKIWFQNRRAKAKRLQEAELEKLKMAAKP
For GCTGCTCC, the binding signal is 9.4 upbm affinity estimate (log intensity, higher = more binding, comparable within an allelic series).
The same measure, in the same setting: under AGGGCGGG stands 9.55 upbm affinity estimate (log intensity, higher = more binding, comparable within an allelic series); under GGCCCGGA, 9.31 upbm affinity estimate (log intensity, higher = more binding, comparable within an allelic series).
On to CCCGGTCG, for which the binding signal was 9.4 upbm affinity estimate (log intensity, higher = more binding, comparable within an allelic series).

In another test the target is ALX3 (Homo sapiens, UniProt O95076 139-225). Put plainly: PBM; 200 nM protein, PBS. To be noted: dsDNA, one strand shown.
Chain of ALX3 (Homo sapiens, UniProt O95076 139-225) (O95076 139-225): as the sequence (O95076 139-225 N203Q) above, with Q65N counted along it
On to CGAGGGCG, for which the binding signal was 7.69 upbm affinity estimate (log intensity, higher = more binding, comparable within an allelic series).
Still for that read-out and setting: under ACCCCCCG stands 7.75 upbm affinity estimate (log intensity, higher = more binding, comparable within an allelic series); under GGCCCGGA, 7.7 upbm affinity estimate (log intensity, higher = more binding, comparable within an allelic series).
Turning to CCCCCCGA, the binding signal was 7.94 upbm affinity estimate (log intensity, higher = more binding, comparable within an allelic series).
As to ATCCCCCC, the binding signal was 7.91 upbm affinity estimate (log intensity, higher = more binding, comparable within an allelic series).
On the same count and under the same terms, to CCCAGACC belongs 7.71 upbm affinity estimate (log intensity, higher = more binding, comparable within an allelic series); to CCCCCGGC, 7.92 upbm affinity estimate (log intensity, higher = more binding, comparable within an allelic series); to CCGGCTCC, 7.5 upbm affinity estimate (log intensity, higher = more binding, comparable within an allelic series).

For the next test, the target named is VAX1 (Homo sapiens, UniProt Q5SQQ9 86-172). The test can be described thus: PBM; 200 nM protein, PBS. To be noted: dsDNA, one strand shown.
Chain of VAX1 (Q5SQQ9 86-172): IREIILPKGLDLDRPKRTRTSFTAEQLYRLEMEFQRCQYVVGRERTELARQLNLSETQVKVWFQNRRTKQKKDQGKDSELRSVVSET
As for ATAATGAG, the binding signal is 12.8 upbm affinity estimate (log intensity, higher = more binding, comparable within an allelic series).
The same measure, in the same setting: under TAATGAGA stands 13.2 upbm affinity estimate (log intensity, higher = more binding, comparable within an allelic series); under GACTCACC, 6.98 upbm affinity estimate (log intensity, higher = more binding, comparable within an allelic series).
